# Source: the supplement of paper PMC12632987
# T1: USP38, Q8NB14
# T1 chain: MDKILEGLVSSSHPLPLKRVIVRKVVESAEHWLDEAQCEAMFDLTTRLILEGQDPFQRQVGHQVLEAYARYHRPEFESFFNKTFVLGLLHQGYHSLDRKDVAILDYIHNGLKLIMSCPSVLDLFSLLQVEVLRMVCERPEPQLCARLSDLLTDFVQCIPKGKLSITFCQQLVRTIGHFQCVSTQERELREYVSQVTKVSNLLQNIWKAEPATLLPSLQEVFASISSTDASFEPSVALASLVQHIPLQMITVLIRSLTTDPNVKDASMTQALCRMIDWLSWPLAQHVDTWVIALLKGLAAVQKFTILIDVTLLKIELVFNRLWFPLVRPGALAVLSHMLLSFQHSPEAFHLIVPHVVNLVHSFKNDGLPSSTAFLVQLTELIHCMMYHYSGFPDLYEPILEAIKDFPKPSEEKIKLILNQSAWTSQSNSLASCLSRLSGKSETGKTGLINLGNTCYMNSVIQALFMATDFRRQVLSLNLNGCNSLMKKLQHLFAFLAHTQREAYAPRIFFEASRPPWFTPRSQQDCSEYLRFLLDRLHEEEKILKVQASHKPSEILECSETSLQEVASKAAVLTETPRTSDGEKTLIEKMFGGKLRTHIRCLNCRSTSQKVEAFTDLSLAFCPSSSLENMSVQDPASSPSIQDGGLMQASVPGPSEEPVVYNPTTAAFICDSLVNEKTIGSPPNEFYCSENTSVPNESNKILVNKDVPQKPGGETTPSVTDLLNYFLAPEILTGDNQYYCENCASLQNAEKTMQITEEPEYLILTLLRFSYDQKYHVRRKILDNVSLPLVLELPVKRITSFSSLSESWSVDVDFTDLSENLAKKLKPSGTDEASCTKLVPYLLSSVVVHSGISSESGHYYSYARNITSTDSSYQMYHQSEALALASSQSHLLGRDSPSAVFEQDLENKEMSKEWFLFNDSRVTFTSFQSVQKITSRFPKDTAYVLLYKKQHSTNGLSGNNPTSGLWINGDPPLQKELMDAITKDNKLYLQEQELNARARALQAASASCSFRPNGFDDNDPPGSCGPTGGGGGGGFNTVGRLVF
# Target: T1, USP38, Q8NB14
# Test: median log2 fold change of GCK-ALFA target abundance (FLAG IP / Myc IP barcode read proportion) (log2 ratio); each designed protein is fused to an ALFA-tag nanobody in HEK293 cells to bring the named protein to FLAG-tagged glucokinase (GCK); Myc marks an untargeted standard; higher = target protein stabilised (more abundant)
# Conditions: target protein: 3xFLAG-MCP-GCK-ALFA reporter; HEK293 landing pad (RPLP)
# Procedure, shortened: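 An ALFA-nanobody-fused binder library was recombined into HEK293 landing-pad cells and induced with 2 μg mL^−1 doxycycline. Cells were transfected with a plasmid expressing a FLAG-tagged target and a Myc-tagged standard. After 48 h, lysates underwent anti-FLAG and anti-Myc immunoprecipitation, and circular RNA barcodes were reverse transcribed, amplified and sequenced. Target abundance is the per-binder median log2 ratio of FLAG to Myc barcode read proportions. Barcodes needed ≥10^−7 proportion in both replicates, binders ≥3 barcodes per replicate, and a 10^−6 pseudocount was added; the two replicates were pooled.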
row,Binder,median log2 fold change
1,usp_38_diff_out_18_14_357 (protein) SEAELEAQREYLEAFLEAAEIVNEEAERIIEREREKRILSADRLALMLGGLRALAEEAEEKLREARELGFEELAERLEEALERLEENAERFEALLAERRA,-0.477
2,usp_38_diff_out_18_14_350 (protein) SEELEKQKLSNLKSLKEEVKKNTERLKKIVEKLKDDPESALSLLDTRIQALEGVIKYAEEVLKEAEEKGWEELAKAAKELIKEAEKAKKEAKELKKKLLE,-0.185
3,usp_38_diff_out_18_28_377 (protein) MEEERERLERELEELRERLDELIDEATEASLKKLEEEPDSEEVWELIDRLFDALGAAAAALREARELLKAGGPLEEVQRLLEEARRHLEEAERLLEELKE,-0.388
4,usp_38_diff_out_18_28_378 (protein) AAAERAALEAELAALRAELDALIDEATEAATRALEAHPDDEEVWALVDELFDTLGAAAAALNEARRLLKEGGDLAEVKAALAAARDALARARELLAELKA,-0.0434
5,usp_38_diff_out_18_28_362 (protein) AAAERARLEARLRALGARLDALITDATAAVTAALTAHPDDAAVWALVDALWDALGKAAAAVNEARELLRAGGPAEEVERALEAAEAALAEAQALLAQLRA,-0.0207
6,usp_38_diff_out_18_28_372 (protein) SAAERAALEARLAALEAELNALIDEFVELAERVYEERADDEEALALLDRAWDALGAAAAALNRARELLREGGPAAEVQAQLDAAEAALAEAKALLAELKA,-0.142
7,usp_38_diff_out_18_28_368 (protein) SEEERRELERRLEELTKRLDELIDEATAESTRALTAHPDDEAVWALVDALFDALGAAAAALNRARELLREGGPLEEVQKELDRAEAALKEAEALLAELKA,0.199
8,usp_38_diff_out_18_28_366 (protein) SMEEREKLEKELEELKKELDALIDEATALATEALTAHPDDEEVWALVDELFDSLGKAAAHLNRARELLREGGPLEEVEKELKEAKEHLEKAKELLAKLKA,-0.062
9,usp_38_diff_out_18_28_365 (protein) SEEERRELERRLEELTRRLDELIDEATEAATEALTAHPDDEEVWELVDRLFDALGAAAAALNRARELLREGGPLEEVEEELEEAERHLREAERLLEELRE,0.239
10,usp_38_diff_out_18_14_349 (protein) SEELREQTLSNLKSLKKEVEEVTERTERIVEKLRGDPEAARALLDTRIQALEGVIKYAEEVLKEAEEEGWEEVAKAAKELIEAAKEAKKRAEELRKELEE,-0.113
11,usp_38_diff_out_18_28_369 (protein) SAAERAALEAELAALTARLDALIDEATAEATRRLTEHPDDEEVWELVDELFDALGAAAAALREARELLREGGPLAEVQAALDRARAALARAEALLAELKA,0.292
12,usp_38_diff_out_18_28_367 (protein) SAAARAAAEARLAALTAELDELIDEATAEATAALTAHPDDAAVWALVDALFDALGAAAAALNRARELLREGGPLEEVEAALAQAEAELARARELLAQLRA,0.0424
13,usp_38_diff_out_18_28_363 (protein) EEERRRRLEAELEALRARLDALITEATAAITEALTAHPDDEEVWRLVDELLDALGRAAAALEEARRLLREGGPLEEVERLLREAERELERAERLLEELKA,-0.0876
14,usp_38_diff_out_18_28_376 (protein) SAAERARLEAELAALRAELDALIDEATATATEALEAHPDSEEVWALIDALFDALGAAAAALEEARRLLRAGGPLAEVQALLDRAREHLRRARELLAELKA,-0.0614
15,usp_38_diff_out_18_14_354 (protein) SEELREQTLSNLETLTADVEANTARLRRVVAALKDDPASARALLETRAQAMEGVIEYAERLEREAEEEGDEELLEAARRLRATAEAALAEIQALLAELDA,-0.0379
16,usp_38_diff_out_18_28_374 (protein) SEEEREELERRLRELEERLDELIDEYVELAERVYLEHPDDAEKLALLDAAADALGAAAYHLREARRLLREGGDPEEVERELEKAEEALEEAERLLEELKA,-0.302

row,Binder,median log2 fold change
1,usp_38_diff_out_18_28_360 (protein) MEERREELEKRLKELKAELDKLITEATAAITEALEAHPDDEEVWALVDKLWDALGKAAAAINEARELLREGGDLEEVEKLLKEAEKHLKKAKELLAELKA,0.282
2,usp_38_diff_out_18_14_347 (protein) EEELAEQLKSNFESLTKEVEENTKRTKKIIEKLKDDKESAISLLETRIQALDGVITYAKEEKKEAEEKGFEELKAAAEKLIDAATKAKEELEKLLKELKK,0.152
3,usp_38_diff_out_18_28_364 (protein) SAAERAALEAELKALTAELDALIDEATEVATEKLTEHPDDEEVWELVDKLFDALGAAAAALNKARELLREGGPLEEVKKQLAKAKEALAEAKKLLEELKK,0.391
4,usp_38_diff_out_18_28_370 (protein) SEEERERLEERLAALKAELDALIDRATAAATAALEAHPDDAEVWALIDALFDALGAAAAALNEARRLLREGGDLEEVERLLEQAEAHLAQARALLAQLEA,0.0316
5,usp_38_diff_out_18_14_353 (protein) SEELREQLLSNLKTLKEEVRENRERTKRIVARLRDDPESARSLLESRIQAFKGVIKFAEELEKEAKEEGDEELLAAAKELKKEAEEALKELEALLAELDA,-0.0535
6,usp_38_diff_out_18_28_361 (protein) MEEERRELEEELRRLEEELERLITEATEAITRALTAHPDDEEVWKLVDELWDALGKAAAAINEARELLREGGPLEEVKAKLDEARKYLKEAKKLLEELKK,0.017
7,usp_38_diff_out_18_28_371 (protein) SAAERAALEARLAALEAELDALIDELVELAKEVYEEHADDEEKLALLDAAWDALGRAAGLLRRARELLREGGDPAEVAALLDAAEAALAEAKALLAELKK,-0.371
8,usp_38_diff_out_18_14_351 (protein) EEELREQLLSNLKSLTKEVKENTERTKKIVEKLKDDPESASSLLDTRIQALEGVIKYAEEVLREAKEKGWEELAEAAKELIKEAKKAKEELKKLKEALKA,-0.345
9,usp_38_diff_out_18_14_352 (protein) EEELREQLLSNLRSLTEEVRRNTERLKRIVEKLRDDPESALALLETRRQALEGVIRYAREVLREARERGWEELAEAAEELIRAAEEALEEAKRLEEELKK,-0.239
10,usp_38_diff_out_18_28_373 (protein) SEEEREELKKRLEELEKRLDELIDRYVELANRVYEEHPDDEEKLRLLDEAADALGEAAYHLREARRLLREGGPPEEVKKELEKAEEALKKAEELLKELEE,0.0573
11,usp_38_diff_out_18_159_359 (protein) DEELLAELDKEILRDYSTSLAEEAKEKAKKAKDPEVKKLWAEVAKTAKYAAENLDNPEALAQAAKELTALTEELKKKGALNDREELQLQGLITLLNRVAA,0.289
12,usp_38_diff_out_18_159_358 (protein) DAELLHQLNLELLKAHLKSWAENAEKKAKKTKTEVAKKVAELAKKALELFEKDPNSKEALKEILELAKEALELIKSDPSFNDRDKTSAAGLVVLAQEVLA,0.093
13,usp_38_diff_out_18_14_348 (protein) SEELYEQELSNLKSLTEEVKKNTERLKKIVEKLKDDPESALSLLETREQALKGVIKYAEEVAKEAKKEGREELLKAAEELIKAAKEALAEAKKLREELLA,-0.156
14,usp_38_diff_out_18_14_356 (protein) SEEEREATRLFIEARLAAAELVNADADKIIAYEKKHKNRSADTIEMMRGGLAAMAAELEEDLKLAKELGDEELAARLAAAQAELKARAAEFDALLAEKKA,-0.0299
15,usp_38_diff_out_18_28_375 (protein) SAATRAALEAELAALEARLDALIDEYVALANRVYEEHPDDAEALALLDAAADALGAAAAALAEARRLLRAGGDPAEVRARLAEARAALAEAEALLAQLKA,-0.238
16,usp_38_diff_out_18_28_379 (protein) EEARREELERRLEELRRRLDELIDEATEAATEALTAHPDDEEVWELVDELFDTLGRAAAALERARRLLREGGPLEEVERALEEAERHLEEAEELLEELEE,-0.355
